Measurements as given in PubChem BioAssay (NCATS).
Results filed as inconclusive are left out. The source made the active and inactive calls. The call rests on the fitted dose curve; in most records, active means well fitted curve in the direction sought with a large enough effect; inconclusive means small, poorly fitted or top-dose-only effect, or another doubt; inactive means no such curve, though single readings can be large; an effect the other way counts as inactive or inconclusive.

Experiments:
[1] = OV-KATE Cancer Cell Toxicity qHTS against the NCATS CANVASS Library (AID 1347345); details: OV-KATE cells viability, CellTiter-Glo luminescence, 72 h; series mostly up to 76 µM
How it was run: (§1)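 Toxicity is measured over 72 h of compound exposure at 37 degrees C under 5% CO2. Each well holds 1000 cells, pre-incubated for 4 hours before dosing across an 11-point range. CellTiter-Glo luminescence gives viability.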

[2] = HPAF-II Cancer Cell Toxicity qHTS against the NCATS CANVASS Library (AID 1347346); details: HPAF-II viability, CellTiter-Glo ATP luminescence, 72 h; series mostly up to 76 µM; further: nearly all actives have a fitted effect of over 55% in size
How it was run: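 1000 HPAF-II cells/well; 4 h pre-incubation; 11-pnt compound titration; 72 h, 37 degrees C/5% CO2; CellTiter-Glo, 15 min RT; luminescence read.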

[3] = UWB1.289 Cancer Cell Toxicity qHTS against the NCATS CANVASS Library (AID 1347347); details: UWB1.289 viability, CellTiter-Glo luminescence, 72 h; series mostly up to 76 µM; further: nearly all actives have a fitted effect of over 60% in size
How it was run: as §1

[4] = OV-SAHO Cancer Cell Toxicity qHTS against the NCATS CANVASS Library (AID 1347348); details: OV-SAHO viability, CellTiter-Glo luminescence, 72 h; series mostly up to 76 µM; further: nearly all actives have a fitted effect of over 55% in size
How it was run: as §1

[5] = Panc-1005 Cancer Cell Toxicity qHTS against the NCATS CANVASS Library (AID 1347349); details: Panc-1005 viability, CellTiter-Glo luminescence, 72 h; series mostly up to 76 µM; further: nearly all actives have a fitted effect of over 60% in size
How it was run: as §1

[6] = SW1088 Cancer Cell Toxicity qHTS against the NCATS CANVASS Library (AID 1347350); details: SW1088 viability, CellTiter-Glo luminescence, 72 h; series mostly up to 38.3 µM; further: nearly all actives have a fitted effect of over 75% in size
How it was run: as §1

[7] = U-118MG Cancer Cell Toxicity qHTS against the NCATS CANVASS Library (AID 1347351); details: U-118MG viability, CellTiter-Glo luminescence, 72 h; series mostly up to 76 µM
How it was run: as §1

[8] = COV-362 Cancer Cell Toxicity qHTS against the NCATS CANVASS Library (AID 1347352); details: COV-362 viability, CellTiter-Glo luminescence, 72 h; series mostly up to 76 µM
How it was run: (§2)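 1000 cells/well, 4 h pre-incubation 37 °C/5% CO2; 11-pnt titration; 72 h; CellTiter-Glo 15 min RT, luminescence.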

[9] = A2780 Cisplatin Sensitive Ovarian Cancer Cell Toxicity qHTS against the NCATS CANVASS Library (AID 1347353); details: A2780 ovarian cancer viability, ATPLite luminescence, 72 h; at 91.4 µM (top of the series) unless noted; further: nearly all actives have a fitted effect of over 60% in size
How it was run: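 750 cells/well, 4 h settle; 11-pt cpd titration; 72 h, 37 °C, 5% CO2; ATPLite 10 min RT; luminescence read.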

[10] = UWB1.289-WTBRCA1 Cancer Cell Toxicity qHTS against the NCATS CANVASS Library (AID 1347354); details: UWB1.289-WTBRCA1 viability, CellTiter-Glo luminescence, 72 h; at 76 µM (top of the series) unless noted
How it was run: as §2

[11] = HEK-293 Cancer Cell Toxicity qHTS against the NCATS CANVASS Library (AID 1347355); details: HEK-293 viability, CellTiter-Glo luminescence, 72 h; series mostly up to 46.1 µM; further: nearly all actives have a fitted effect of over 65% in size
How it was run: as §2

[12] = HPAF-II 24hr Apoptosis Induction qHTS against the NCATS CANVASS Library (AID 1347356); details: HPAF-II caspase-3/7 Caspase-Glo luminescence; series mostly up to 91.4 µM
How it was run: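 500 HPAF-II cells/well; compounds in 11-pnt qHTS; 24 h, 37 C/5% CO2; Caspase-Glo 3/7 added, 15 min RT dark; luminescence read. Doxorubicin control.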

[13] = HEK293 18hr Apoptosis Induction qHTS against the NCATS CANVASS Library (AID 1347357); details: HEK293 caspase-3/7 Caspase-Glo luminescence; series mostly up to 91.4 µM
How it was run: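 Caspase-Glo 3/7 luminescence (15 min, room temperature) measured apoptosis after an 18-hour, 37 degrees C exposure of HEK293 cells (500 cells/well) to compounds in 11 points.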

[14] = HPAF-II 12hr Apoptosis Induction qHTS against the NCATS CANVASS Library (AID 1347358); details: HPAF-II caspase-3/7 Caspase-Glo luminescence; series mostly up to 91.4 µM
How it was run: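 Caspase-Glo 3/7 luminescence (DEVD substrate) reports caspase activity in HPAF-II cells after 12 h compound treatment at 37 degrees C. Compounds were tested in an 11-point series. Doxorubicin served as control.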

[15] = HEK293 24hr Apoptosis Induction qHTS against the NCATS CANVASS Library (AID 1347359); details: HEK293 caspase-3/7 activation, Caspase-Glo luminescence; series mostly up to 91.4 µM
How it was run: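 HEK293 cells, 500 per well, exposed to an 11-point compound series for 24 hours at 37 degrees C. Caspase 3/7 activity read by Caspase-Glo luminescence (DEVD substrate) after 15 min at room temperature.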

[16] = HPAF-II 18hr Apoptosis Induction qHTS against the NCATS CANVASS Library (AID 1347360); details: HPAF-II caspase-3/7 luminescence; series mostly up to 91.4 µM
How it was run: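 Caspase-3/7 activation was measured with luminescent Caspase-Glo 3/7 reagent (15 min, RT) in HPAF-II cancer cells (500 cells/well). Before detection, cells had been treated for 18 h at 37 C with compounds (11 points).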

[17] = HEK293 12hr Apoptosis Induction qHTS against the NCATS CANVASS Library (AID 1347361); details: HEK293 caspase-3/7 Caspase-Glo luminescence; series mostly up to 91.4 µM
How it was run: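 HEK293 cells (500/well, DMEM + 10% FBS) were exposed to natural products across an 11-point series for 12 hours at 37 degrees C. Caspase-3/7 activity was then measured with DEVD luciferase luminescence after 15 min at room temperature.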

[18] = tested on: NAD(P)H diaphorase (Clostridium kluyveri); assay: Diaphorse counterscreen qHTS: Assay Interference Panel against the NCATS CANVASS Library (AID 1347362); details: Diaphorase enzyme, resazurin to resorufin fluorescence; series mostly up to 114 µM
How it was run: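 Clostridium kluyveri diaphorase in PBS + 0.01% Tween-20 preincubated 15 min with compounds. Resazurin and NADH then added for 5 min at room temperature in the dark; resorufin fluorescence read (ex 525, em 598).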

[19] = target: Luciferin 4-monooxygenase (Photinus pyralis) (UniProt P08659); assay: Firefly luciferase counterscreen qHTS: Assay Interference Panel against the NCATS CANVASS Library (AID 1347363); details: purified firefly luciferase, luminescence inhibition, 5 min; series mostly up to 57.5 µM
Luciferin 4-monooxygenase (Photinus pyralis), sequence (P08659 whole entry, looked up): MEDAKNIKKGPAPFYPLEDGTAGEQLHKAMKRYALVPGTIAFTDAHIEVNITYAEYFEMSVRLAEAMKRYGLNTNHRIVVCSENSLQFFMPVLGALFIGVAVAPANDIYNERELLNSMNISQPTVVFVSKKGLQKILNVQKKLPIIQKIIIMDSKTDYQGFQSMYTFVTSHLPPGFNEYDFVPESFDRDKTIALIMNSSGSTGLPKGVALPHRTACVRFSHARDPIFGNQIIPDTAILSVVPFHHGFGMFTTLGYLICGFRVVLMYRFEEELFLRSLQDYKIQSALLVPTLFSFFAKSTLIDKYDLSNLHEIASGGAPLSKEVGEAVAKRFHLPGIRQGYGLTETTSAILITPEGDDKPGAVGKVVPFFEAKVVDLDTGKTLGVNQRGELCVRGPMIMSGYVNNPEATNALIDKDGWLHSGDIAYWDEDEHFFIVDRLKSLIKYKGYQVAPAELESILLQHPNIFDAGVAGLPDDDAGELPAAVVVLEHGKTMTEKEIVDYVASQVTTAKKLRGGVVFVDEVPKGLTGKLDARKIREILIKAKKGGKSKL
How it was run: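 Purified P. pyralis luciferase (0.04 ug/mL, 4x reagent) added to Tris-acetate buffer with 0.013 mM D-luciferin, 0.013 mM ATP and 13.3 mM Mg-acetate; compounds preincubated 15 min, then luminescence read after 5 min, RT.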

Measured: outcome

O=C(O)Cc1c[nH]c2ccc(O)cc12
inactive: [1] | [2] | [3] | [4] | [5] | [6] | [7] | [8] | [9] | [10] | [11] | [12] | [13] | [14] | [15] | [16] | [17] | [18] | [19]

CC(=O)NCCc1c[nH]c2ccc(O)cc12
inactive: [1] | [2] | [3] | [4] | [5] | [6] | [7] | [8] | [9] inactive [at 46.1 µM] | [10] inactive [at 38.3 µM] | [11] | [12] | [13] | [14] | [15] | [16] | [17] | [19]
